# Tests used:
# [1] = tested on: Vero E6 infected with SARS-CoV-2; test: morphology score (similarity to uninfected cells); higher = more like uninfected cells; conditions: 24 h
# [2] = tested on: Vero E6 infected with SARS-CoV-2; test: SARS-CoV-2 infection rate relative to infected DMSO; higher = more infection, active = 60 or less; conditions: 24 h
Compound,morphology score [1],SARS-CoV-2 infection rate [2]
CCC(=O)c1cc(-c2ccc(Cl)cc2)n(-c2ccc(S(N)(=O)=O)cc2)c1C (10 µM),0.104,102% (inactive)
O=C(C1CCCCC1)N1CC(=O)N2CCc3ccccc3C2C1 (centres undefined) [praziquantel] (10 µM),0.151,106% (inactive)
C[C@H]1[C@H](C)CC[C@]2(C(=O)O)CC[C@]3(C)C(=CC[C@@H]4[C@@]5(C)C[C@@H](O)[C@H](O)C(C)(C)[C@@H]5CC[C@]43C)[C@H]12 [corosolic-acid] (10 µM),-0.302,116% (inactive)
O=[N+]([O-])c1cc([N+](=O)[O-])c(/C=C/c2ccc(Cl)c(Cl)c2)cc1/C=C/c1ccc(Cl)c(Cl)c1 (10 µM),0.192,97.5% (inactive)
CC(C)(Cc1ccc2ccccc2c1)NC[C@@H](O)COc1cccc(Cl)c1C#N (10 µM),0.703,9.5% (active)
C/C(=N\NC(=N)N)c1cc(NC(=O)CCCCCCCCC(=O)Nc2cc(/C(C)=N/NC(=N)N)cc(/C(C)=N/NC(=N)N)c2)cc(/C(C)=N/NC(=N)N)c1 [semapimod] (0.833333 µM),-0.352,115% (inactive)
O=C(Nc1cccnc1)c1cc(-c2ccnc(F)c2)ccc1OCc1ccccc1 (10 µM),-0.0646,114% (inactive)
CCc1cnn2c(NCc3ccc[n+]([O-])c3)cc(N3CCCC[C@H]3CCO)nc12 [dinaciclib] (0.833333 µM),-0.154,116% (inactive)
N#C/C(=C\c1ccc(O)c(O)c1)C(N)=O [tyrphostin-AG-99] (10 µM),0.0858,106% (inactive)
NC(=O)OCCCc1ccccc1 [phenprobamate] (10 µM),0.0438,102% (inactive)
O=C(O)CCNC(=O)c1ccccc1 [betamipron] (10 µM),0.00831,118% (inactive)
N[C@@H](Cc1ccc(Cl)cc1)C(=O)O (racemic) [fenclonine-(+/-)] (10 µM),0.00322,109% (inactive)

# Reference: the supplement of paper PMC13380429
